Measured values published in the supplement of paper PMC7366291.
Where a name gives a salt, the structure may show the parent alone. ± gives the standard deviation or the standard deviation of the averaged measurements.

Assays:
Conditions in all cases: 25 µM; exposure: 24-48 hpf
[1] = tested on: Danio rerio Tg(wt1b:EGFP) embryo, pronephros; assay: glomerular separation, fold change vs DMSO control; higher = glomeruli further apart (abnormal)
Outline: (§1)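 Features are reported as fold changes against the mean of same-day DMSO-treated embryos. Before that, values more than 2 SD away from the feature mean were excluded. The embryos, dechorionated Tg(wt1b:EGFP) zebrafish, had been exposed from 24 to 48 hpf at 28.5°C to 25 μM compound in 0.5% DMSO in HEPES-buffered E3 with 0.003% PTU, and distances and angles came from 16 manually set points on maximum projections of dorsal pronephros images in Fiji.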

[2] = tested on: Danio rerio Tg(wt1b:EGFP) embryo, pronephros; assay: glomerular width (mean of left and right), fold change vs DMSO control; higher = wider glomerulus
Outline: as §1

[3] = tested on: Danio rerio Tg(wt1b:EGFP) embryo, pronephros; assay: fraction of imaged embryos annotated as normal kidney; higher = less nephrotoxic; extreme values may be limits of the assay
Outline: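 The value given is the share of embryos in each treatment scored as having a normal kidney. To obtain it, dechorionated Tg(wt1b:EGFP) zebrafish embryos were treated from 24 to 48 hpf at 28.5°C with 25 μM compound in 0.5% DMSO, in 5 mM HEPES-buffered E3 with 0.003% PTU. Pronephroi were imaged by widefield fluorescence (470 nm, 10 z-slices), and every embryo was annotated by hand from maximum projections.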

[4] = tested on: Danio rerio Tg(wt1b:EGFP) embryo, pronephros; assay: pronephric angle neck segment to proximal convoluted tubule (mean of left and right), fold change vs DMSO control; higher = larger pronephric angle
Outline: as §1

SMILES	glomerular separation [1]	glomerular width [2]	fraction of imaged embryos annotated as normal kidney [3]	pronephric angle neck segment [4]
CCCc1nc2c(C)cc(-c3nc4ccccc4n3C)cc2n1Cc1ccc(-c2ccccc2C(=O)O)cc1 [Telmisartan]	1.22 ± 0.41	0.988 ± 0.024	0.75	1.16 ± 0.046
C[C@]12CC[C@@H]3c4ccc(O)cc4CC[C@H]3[C@@H]1C[C@@H](O)[C@@H]2O [Estriol]	0.626 ± 0.2	1.03 ± 0.042	0.917	1.026 ± 0.0015
C[C@H](N[C@@H](CCc1ccccc1)C(=O)O)C(=O)N1CCC[C@H]1C(=O)O [Enalaprilat dihydrate]	1.03 ± 0.34	1 ± 0.012	1	1.01 ± 0.025
CC1(C)S[C@@H]2[C@H](NC(=O)[C@H](N)c3ccc(O)cc3)C(=O)N2[C@H]1C(=O)O [Amoxicillin]	1.13 ± 0.42	0.961 ± 0.046	0.833	1.04 ± 0.074
CN(C)CCOC(c1ccccc1)c1ccccc1.Cn1c(=O)c2[nH]c(Cl)nc2n(C)c1=O [Dimenhydrinate]	1.31 ± 0.54	1.05 ± 0.054	0.917	1.029 ± 0.0072
OC(CCCN1CCCCC1)(c1ccccc1)c1ccccc1 [Diphenidol hydrochloride]	0.854 ± 0.23	1.1 ± 0.11	0.833	1.06 ± 0.02
COC(=O)Nc1nc2ccc(SC(C)C)cc2[nH]1 [Methiazole]	3.98 ± 1.2	0.49428 ± 0.00044	0	1.95 ± 0.046
O=C1CC[C@@H](C(=O)N2CSC[C@H]2C(=O)O)N1 [Pidotimod]	1.03 ± 0.42	1.05 ± 0.025	0.917	1.003 ± 0.0016
COc1cc(C(=O)OCCCN2CCCN(CCCOC(=O)c3cc(OC)c(OC)c(OC)c3)CC2)cc(OC)c1OC [Dilazep dihydrochloride]	1 ± 0.36	0.986 ± 0.055	0.75	1.08 ± 0.089
CCN(CC)C(=O)Nc1ccc(OCC(O)CNC(C)(C)C)c(C(C)=O)c1 (centres undefined) [Celiprolol hydrochloride]	0.729 ± 0.21	1.03 ± 0.018	0.833	0.964 ± 0.046
CCn1cc(C(=O)O)c(=O)c2ccc(C)nc21 [Nalidixic acid sodium salt]	1.31 ± 0.59	1.11 ± 0.025	0.25	1.19 ± 0.022
COc1cccc2c1C(=O)c1c(O)c3c(c(O)c1C2=O)C[C@@](O)(C(C)=O)C[C@@H]3O[C@H]1C[C@H](N)[C@H](O)[C@H](C)O1 [Daunorubicin hydrochloride]	0.979 ± 0.36	1.03 ± 0.019	0.917	1.04 ± 0.025
C[C@@H](O[C@H]1OCCN(Cc2n[nH]c(=O)[nH]2)[C@H]1c1ccc(F)cc1)c1cc(C(F)(F)F)cc(C(F)(F)F)c1 [Aprepitant]	0.995 ± 0.34	1.09 ± 0.076	0.667	1.05 ± 0.059
CCN(CC)CCOC(=O)C1(c2ccc([N+](=O)[O-])cc2)CCCC1 [Nitrocaramiphen hydrochloride]	0.899 ± 0.43	0.971 ± 0.037	0.909	0.984 ± 0.075
CN(Cc1cnc2nc(N)nc(N)c2n1)c1ccc(C(=O)N[C@@H](CCC(=O)O)C(=O)O)cc1 [Methotrexate]	1.19 ± 0.59	1.0099 ± 0.0002	0.917	0.978 ± 0.014
Nc1ccc(S(=O)(=O)Nc2ccccn2)cc1 [Sulfapyridine]	0.906 ± 0.35	1.07 ± 0.03	0.75	1 ± 0.083
C[C@H](CCC(=O)O)[C@H]1CC[C@H]2[C@@H]3[C@H](O)C[C@@H]4C[C@H](O)CC[C@]4(C)[C@H]3CC[C@]12C [Chenodiol]	2.11 ± 0.81	0.744 ± 0.025	0.333	1.04 ± 0.13
CN(C)/N=N/c1[nH]cnc1C(N)=O [Dacarbazine]	0.922 ± 0.21	0.991 ± 0.037	1	0.997 ± 0.06
Cc1onc(-c2ccccc2)c1-c1ccc(S(N)(=O)=O)cc1 [Valdecoxib]	0.816 ± 0.3	1.13 ± 0.019	0.917	0.9437 ± 0.0089

SMILES	glomerular separation [1]	glomerular width [2]	fraction of imaged embryos annotated as normal kidney [3]	pronephric angle neck segment [4]
CCN(CC)CC#CCOC(=O)C(O)(c1ccccc1)C1CCCCC1 (centres undefined) [Oxybutynin chloride]	1.32 ± 0.54	1.04 ± 0.022	1	0.985 ± 0.028
CCOC(=O)[N-]c1c[n+](N2CCOCC2)no1 [Molsidomine]	0.9 ± 0.41	0.9963 ± 0.0028	0.833	0.982 ± 0.013
CCOC(=O)[C@H](CCc1ccccc1)N[C@@H](C)C(=O)N1[C@H](C(=O)O)C[C@@H]2CCC[C@@H]21 [Ramipril]	0.977 ± 0.26	0.8501 ± 0.0032	1	1.037 ± 0.0046
NS(=O)(=O)c1cc2c(cc1Cl)NC(C(Cl)Cl)NS2(=O)=O (centres undefined) [Trichlormethiazide]	0.873 ± 0.36	0.992 ± 0.012	0.75	0.899 ± 0.015
O=C(CCCN1CCN(c2ccccn2)CC1)c1ccc(F)cc1 [Azaperone]	1.11 ± 0.43	0.925 ± 0.039	0.833	1 ± 0.019
COc1ccc([C@@H]2Sc3ccccc3N(CCN(C)C)C(=O)[C@@H]2OC(C)=O)cc1 [Diltiazem hydrochloride]	0.914 ± 0.32	1.24 ± 0.11	0.667	1.211 ± 0.0023
CCN(CC)CCOC(=O)C(Cc1cccc2ccccc12)CC1CCCO1 (centres undefined) [Nafronyl oxalate]	1.2 ± 0.63	0.945 ± 0.058	0.583	1.04 ± 0.054
CCn1cc(C(=O)O)c(=O)c2cc(F)c(N3CCNCC3)cc21 [Norfloxacin]	0.828 ± 0.22	1.05 ± 0.037	1	0.9433 ± 0.0086
Clc1ccccc1C(c1ccccc1)(c1ccccc1)n1ccnc1 [Clotrimazole]	2.06 ± 1.1	0.861 ± 0.11	0.583	1.26 ± 0.1
C#CCN(C)CCCOc1ccc(Cl)cc1Cl [Clorgyline hydrochloride]	0.959 ± 0.32	1.05 ± 0.029	1	0.984 ± 0.047
Clc1ccc(C(Cn2ccnc2)OCc2csc3c(Cl)cccc23)c(Cl)c1 (centres undefined) [Sertaconazole nitrate]	3.82 ± 1.8	0.727 ± 0.039	0	1.56 ± 0.052
CC(CNC1CCCCC1)OC(=O)c1ccccc1 (centres undefined) [Hexylcaine hydrochloride]	0.859 ± 0.46	0.937 ± 0.014	0.857	1.09 ± 0.14
C#CCN[C@@H]1CCc2ccccc21 [Rasagiline]	1.13 ± 0.38	0.994 ± 0.012	0.667	0.972 ± 0.021
CC(C)C(=O)c1c(C(C)C)nn2ccccc12 [Ibudilast]	0.785 ± 0.21	0.92 ± 0.051	1	1.01 ± 0.036
CN1C(C(=O)Nc2ccccn2)=C(O)c2sccc2S1(=O)=O [Tenoxicam]	0.97 ± 0.16	0.985 ± 0.022	0.917	0.999 ± 0.028
OCCOCCN1CCN(C(c2ccccc2)c2ccc(Cl)cc2)CC1 (centres undefined) [Hydroxyzine dihydrochloride]	0.754 ± 0.2	1.02 ± 0.013	1	0.964 ± 0.048
CN1CCC(OC(c2ccccc2)c2ccccc2)CC1 [Diphenylpyraline hydrochloride]	1.02 ± 0.24	1.07 ± 0.053	1	0.963 ± 0.035
CCOc1nc2cccc(C(=O)O)c2n1Cc1ccc(-c2ccccc2-c2nnn[nH]2)cc1 [Candesartan]	0.996 ± 0.37	1.03 ± 0.023	0.917	1.01 ± 0.019
CC(C)c1c(C(=O)Nc2ccccc2)c(-c2ccccc2)c(-c2ccc(F)cc2)n1CC[C@@H](O)C[C@@H](O)CC(=O)O [Atorvastatin]	3.42 ± 1.4	0.691 ± 0.032	0	1.65 ± 0.047

SMILES	glomerular separation [1]	glomerular width [2]	fraction of imaged embryos annotated as normal kidney [3]	pronephric angle neck segment [4]
CCOC(=O)[C@H](CCc1ccccc1)N[C@@H](C)C(=O)N1CCC[C@H]1C(=O)O [Enalapril maleate]	0.704 ± 0.19	1.01 ± 0.03	0.667	0.9423 ± 0.0071
CCOc1ccccc1OCC1CNCCO1 (centres undefined) [Viloxazine hydrochloride]	1.35 ± 0.55	0.9002 ± 0.0018	0.833	1.04 ± 0.062
CC(=O)NC[C@H]1CN(c2ccc(N3CCOCC3)c(F)c2)C(=O)O1 [Linezolid]	0.987 ± 0.23	1.02 ± 0.019	0.917	0.936 ± 0.029
COc1ccccc1OCC(O)CN1CCN(CC(=O)Nc2c(C)cccc2C)CC1 (centres undefined) [Ranolazine]	0.739 ± 0.33	1.021 ± 0.0091	0.833	1.01 ± 0.029
CCN(CC)CCNC(=O)COc1ccc(OC)cc1 [Mefexamide hydrochloride]	1.52 ± 0.84	0.916 ± 0.021	0.833	1.07 ± 0.086
CO[C@@H]1[C@@H](OC(N)=O)[C@@H](O)[C@H](Oc2ccc3c(O)c(NC(=O)c4ccc(O)c(CC=C(C)C)c4)c(=O)oc3c2C)OC1(C)C [Novobiocin sodium salt]	0.71 ± 0.24	1.06 ± 0.038	0.75	0.9784 ± 0.0046
Cn1c([N+](=O)[O-])cnc1COC(N)=O [Ronidazole]	0.869 ± 0.18	0.99 ± 0.011	0.75	1.02 ± 0.016
Nc1ccccc1S(N)(=O)=O [2-Aminobenzenesulfonamide]	0.99 ± 0.24	1.02 ± 0.072	0.917	1.052 ± 0.00059
CCCCCCCN(CC)CCCC(O)c1ccc(NS(C)(=O)=O)cc1 (centres undefined) [Ibutilide fumarate]	0.897 ± 0.24	1.0672 ± 0.00094	1	0.961 ± 0.086
CO[C@H]1/C=C/O[C@@]2(C)Oc3c(C)c(O)c4c(O)c(c(/C=N/N5CCN(C6CCCC6)CC5)c(O)c4c3C2=O)NC(=O)/C(C)=C\C=C\[C@H](C)[C@H](O)[C@@H](C)[C@@H](O)[C@@H](C)[C@H](OC(C)=O)[C@@H]1C [Rifapentine]	0.895 ± 0.2	0.985 ± 0.066	0.909	1.1 ± 0.094
O=C(Cn1ccnc1[N+](=O)[O-])NCCO [Etanidazole]	0.807 ± 0.34	1.06 ± 0.014	0.917	0.9304 ± 0.004
C=CCOC(Cn1ccnc1)c1ccc(Cl)cc1Cl (centres undefined) [Enilconazole]	0.575 ± 0.22	1.12 ± 0.024	1	1.1 ± 0.062
Cc1scc2c1N(C(=O)CN1CCN(C)CC1)c1ccccc1NC2=O [Telenzepine dihydrochloride]	0.967 ± 0.17	0.937 ± 0.032	1	0.963 ± 0.01
CC1CNc2c(cccc2S(=O)(=O)N[C@@H](CCCNC(=N)N)C(=O)N2CC[C@@H](C)C[C@@H]2C(=O)O)C1 (some centres undefined) [Argatroban]	1.4 ± 1	0.949 ± 0.041	0.909	0.997 ± 0.04
CC(C[N+](C)(C)C)OC(N)=O (centres undefined) [Bethanechol chloride]	0.946 ± 0.32	1.023 ± 0.0027	0.833	0.998 ± 0.024
NC(=O)N1c2ccccc2C=Cc2ccccc21 [Carbamazepine]	0.842 ± 0.19	0.99 ± 0.04	0.667	0.955 ± 0.025
O=C1OCCN1/N=C/c1ccc([N+](=O)[O-])o1 [Furazolidone]	0.83 ± 0.29	0.9957 ± 0.006	1	0.935 ± 0.054
COc1cc2ncnc(Nc3ccc(F)c(Cl)c3)c2cc1OCCCN1CCOCC1 [Gefitinib]	1.29 ± 0.64	0.981 ± 0.034	1	1.02 ± 0.024
